High-throughput results (PubChem)
An excerpt weighted towards active compounds, which were near 12% of everything screened.
HCV inhibitor – blocks hepatitis C virus; Huh7.5.1 HCVcc-Cre infection, luciferase reporter, 44 h; Potency, µM (series often up to 41.8 µM), without a hit: at the top dose activity change, negative = inhibition, actives largely listed as inhibitors; 3.4% of 340,000 active; also: % is scaled to controls: 0 for no effect and ±100 for the full control effect
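Infectious HCV cell culture screen: compound-treated cells (1,000/well, pre-plated 4 h) are infected with HCVcc-Cre at roughly 0.5 moi and grown 44 h. Infection is quantified by luciferase signal after 15 min substrate incubation at room temperature.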
SARS PLP yeast – SARS-CoV PLP inhibition in yeast. Potency, µM (titrated, usually from 32.9 µM), without a hit: top-dose activity, positive = growth rescue, actives largely listed as activators. S. cerevisiae expressing SARS-CoV PLpro, growth rescue. 0.19% of 330,000 active; calls by dose curve; also: 0% is about no effect; nearly all actives have a fitted effect of over 55% in size
NS1 function inh – blocks influenza NS1 protein function | 0.4% of 270,000 active | Potency, µM (series often up to 46.1 µM), for the others: at the highest dose activity, positive = more growth; calls by dose curve; also: actives are rising curves; nearly all actives have a fitted effect of over 50% in size
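A cell-based growth assay was used: compounds that relieve NS1-induced slow growth of budding yeast raise OD600. Assay medium was yeast nitrogen base with ammonium sulphate and -URA supplement, pH 6.0, with 2% galactose.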
AMA1 RON2 block – disrupts binding of P. falciparum AMA1 to RON2; Potency, µM (doses to about 58.2 µM), for the others: at the highest dose activity change, negative = inhibition, actives largely listed as inhibitors; AlphaScreen AMA1-biotinylated RON2 peptide binding; 0.2% of 360,000 active;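 also: 0% = vehicle wells and -100% = peptide control; nearly all actives have a fitted effect of over 45% in size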
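AMA1 (3D7) with his tag at 25 nM final met compounds first, then biotinylated RON2 peptide at 25 nM; detection used donor plus acceptor beads, 10 µg/mL apiece, read by AlphaScreen after 30 min at room temperature.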
Pf growth 48h – inhibits P. falciparum growth in the first generation, 48 h; P. falciparum luciferase growth in erythrocytes, 48 h; Potency, µM (highest dose often 28.7 µM), inactives show top-dose activity change, negative = inhibition, most hits filed as inhibitors; AID 504832; 5.9% of 310,000 active; also: % is scaled to controls: 0 for no effect and ±100 for the full control effect
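Luciferase-expressing P. falciparum in infected erythrocytes (2% hematocrit, 0.1% parasitemia final) in RPMI 1640/0.5% Albumax were exposed to compound for 48 hours at 37 C, 5% CO2; growth read as luminescence.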
Pf growth 96h – inhibits malaria parasite growth, 96 h; P. falciparum luciferase reporter growth, 96 h; 6.9% of 320,000 active; AID 504834; Potency, µM (titrated, usually from 28.7 µM), for the others: at the highest dose activity change, negative = inhibition, hits mostly inhibitors; also: % is scaled to controls: 0 for no effect and ±100 for the full control effect
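Luminescence readout: decreased luciferase signal marks inhibited growth of reporter-expressing P. falciparum in infected red cells (2% hematocrit, 0.05% parasitemia final), exposed to compound two generations (96 h, 37 C, 5% CO2).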
* = called active by the depositor; ? = inconclusive; . = not tested or not shown; [ ] = dose if it differs, or a comment. Unless noted, calls follow the shape of the dose curve; as a rule, active = well fitted curve in the direction sought with a large enough effect; inconclusive = small, poorly fitted or top-dose-only effect, or another doubt; inactive = no such curve, though single readings can be large; an effect the other way counts as inactive or inconclusive. Potency is read from the fitted curve at half-maximal effect.

SMILES | HCV inhibitor | SARS PLP yeast | NS1 function inh | AMA1 RON2 block | Pf growth 48h | Pf growth 96h
CC(C)C[C@H]1CNC(=S)N1CC1CCCN1C[C@H](CC(C)C)N1C[C@H](CC(C)C)N(CCc2ccccc2)C1=S (stereo partly specified) | 3% | . | . | 10% | . | .
Cc1ccccc1OCC(=O)NS(=O)(=O)c1ccc(Cl)cc1 | 17% | -2% | -23% | -13% | -10% | 5.2µM*
C/C(=N\NC(=S)NC1CCCCC1)c1cccc(C(F)(F)F)c1 | -26% | -2% | -2% | 112% | 3.7µM* | ?
COc1ccc(S(=O)(=O)Cc2ccc(C(=O)N3CCN(c4ccccn4)CC3)o2)cc1 | ? | 4% | -10% | -7% | . | 1%
C[C@@H]1CN([C@H](C)CO)C(=O)CCCn2nncc2CO[C@@H]1CN(C)C(=O)Nc1ccc2c(c1)OCO2 | . | . | . | 0% | . | .
Cc1ccc(NS(=O)(=O)c2ccc(C(=O)NCC(c3ccco3)N3CCCCC3)cc2)cc1 (stereo unspecified) | ? | 1% | . | -5% | -8% | ?
O=C(NCCCN1CCN(Cc2ccccc2)CC1)C1CCN(c2nnc(-n3cccc3)s2)CC1 | ? | -3% | 8% | -6% | ? | 63%
CCCCc1nnc(NC(=O)CSCc2cc(=O)n3cc(C)sc3n2)s1 | 3% | -3% | -5% | -10% | -8% | ?
COC(=O)c1ccc(C(=O)OC)c(NC(=O)CN(c2ccccc2)S(=O)(=O)N(C)C)c1 | -7% | 1% | -17% | 5% | ? | 0%
COc1ccc(CN(Cc2cc3ccc(C)cc3[nH]c2=O)Cc2nnnn2C2CCCC2)cc1 | -13% | -3% | -3% | -12% | ? | ?
Cc1ccc(S(=O)(=O)Nc2ccccc2C(=O)N2CCCCCC2)cc1 | 15% | 0% | -2% | -3% | 27% | ?
N#CC(C(=O)C1CCCCC1)c1nc2ccccc2[nH]1 (stereo unspecified) | 10µM* | -3% | 5% | 48% | ? | ?
COc1ccccc1C1(CC(=O)O)CCOC(C(C)C)C1 (stereo unspecified) | 2% | -4% | 7% | 0% | 3% | -5%
N#Cc1cn(CCOc2ccc(F)cc2)c2ccccc12 | ? | -86% | -22% | 33% | 10µM* | 61%
CC1CN(CCOc2ccc(F)cc2)CC(C)O1 (stereo unspecified) | 4% | -1% | -17% | 20µM* | -9% | -4%
Cc1ccc(C2CC(=O)C(C=NCCN3CCN(C(=S)Nc4ccccc4)CC3)=C(O)C2)cc1 (stereo unspecified) | 21% | -1% | -5% | 57% | -5% | -9%
O=C(NC(=S)Nc1cc(Cl)ccc1Cl)c1ccco1 | . | . | . | 49% | . | .
OC[C@@H]1CCC[C@H](n2cnc3c(=S)nc[nH]c32)O1 | . | . | 5% | . | . | .
CCN1CCN(c2nc(-c3ccccc3)c3ccccc3n2)CC1 | ? | 0% | 0% | -21% | -11% | -21%
CCNC(=O)CSc1nnc(-c2ccccc2Br)n1-c1cccc(C(F)(F)F)c1 | 1% | 6% | -3% | -1% | -10% | -28%
OC(c1cccc(Cl)c1)(c1cccc(Cl)c1)C1CN2CCC1CC2 (stereo unspecified) | 16µM* | 1% | 4% | -16% | ? | -24%
Cn1c(=O)n(C)c2cc([N+](=O)[O-])c(N3CCN(CCO)CC3)cc21 | 22% | 0% | -1% | 7% | 0% | ?
COc1ccc(OC)c(NC(=O)CCC(=O)Nc2nnc(C(C)C)s2)c1 | -17% | 1% | -19% | 1% | 14% | 22%
COc1ccc(C2c3ccc(O)cc3Oc3ncn(CCCO)c(=N)c32)cc1 (stereo unspecified) | -13% | 0% | 4% | -2% | ? | ?
COC(=O)c1ccc([N+](=O)[O-])cc1N1C(=O)C2C3CCC(C3)C2C1=O (stereo unspecified) | 18% | 0% | 2% | -4% | 6% | 87%[5.75 µM]
SMILES | HCV inhibitor | SARS PLP yeast | NS1 function inh | AMA1 RON2 block | Pf growth 48h | Pf growth 96h
O=C(NN1c2ccccc2CCc2ccccc21)c1ccccc1Br | 2% | -6% | 12% | 0% | ? | 12µM*
CC(Oc1cccc(Cl)c1)C(=O)Nc1ccc(S(=O)(=O)N(C)C2CCN(C)CC2)cc1 (stereo unspecified) | ? | -5% | . | -3%[11.6 µM] | 9.3µM* | ?
COc1cc2cc(-c3ccc(O)cc3O)nc(C)c2cc1OC | 5.6µM* | -2% | -5% | -24% | ? | ?
COc1ccc(Cl)cc1-c1cc(C(=O)Nc2ccc(C(C)(C)C)cc2)[nH]n1 | . | . | . | -2% | . | .
CCC(C)Sc1nc2c(c(=O)[nH]c(=O)n2C)n1Cc1ccc(Cl)cc1 (stereo unspecified) | -13% | -4% | -14% | -8% | 10µM* | .
CCOCCn1c(CN2CCN(c3ccc(F)cc3)CC2)nc2c1c(=O)n(C)c(=O)n2C | ? | -3% | -14% | 5% | . | 7.4µM*
COc1ccc(-c2cc(C(F)(F)F)n3ncc(C(=O)N4CCCCC4c4cccnc4)c3n2)cc1 (stereo unspecified) | ? | 0% | . | -18% | 2.9µM* | -12%
